From PubChem BioAssay
An excerpt weighted towards active compounds, which were near 4.1% of everything screened.
IDE act = human IDE activators in live cells, primary screen, fluorescence polarization, HEK cells, FAbeta-B substrate; FAbeta-B cleavage; 0% vehicle, 100% cell-free pure enzyme wells; activation, % at 5.96 µM; 340,000 compounds, 0.073% hits; AID 493087, 2011;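 active = activation above the mean of all tested compounds plus 3 SD, set per screening campaign, cut at about 17% in these data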
CaV13 ICDI inh = Disruptors of the CACNA1D IQ motif to Ca2+-dependent inactivation inhibitor domain association, primary screening, Förster resonance energy transfer in intact living …; inhibition, % at 12.3 µM; AID 743397; 340,000 compounds, 0.098% hits; HEK cells, CFP/YFP FRET ICDI-IQ, plate reader, 10 min; percent FRET-ratio fall versus neutral wells;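 active = mean replicate inhibition of at least 30% and at least 1% of replicates passing that level; inconclusive = only one of the two criteria is met; inactive = neither criterion is met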
PfM18AAP inh = PfM18AAP inhibitors, malaria aminopeptidase, primary screen, biochemical, QFRET, recombinant enzyme | 290,000 compounds, 1.2% hits | AID 1822, 2009 | H-Glu-NHMec fluorogenic cleavage | M18 aspartyl aminopeptidase (Plasmodium falciparum 3D7) | inhibition, % at 7.35 µM;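 active = inhibition above the campaign mean inhibition over all tested compounds plus 3 SD, cut at about 28% in these data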
ALR inh = inhibitors of human ALR sulfhydryl oxidase, primary screen, biochemical, H2O2 detection, HRP-luminol luminescence, single point; AID 485317, 2010; purified ALR, DTT oxidation; 290,000 compounds, 3.8% hits; inhibition, % (no concentration beside the values); FAD-linked sulfhydryl oxidase ALR (Homo sapiens), P55789;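 active = mean replicate inhibition above about 79%, with every replicate also reaching it, limit read from the data; inconclusive = only one of the two criteria met; inactive = mean below limit and not every replicate reaching it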
Target sequence (P55789 whole entry, looked up): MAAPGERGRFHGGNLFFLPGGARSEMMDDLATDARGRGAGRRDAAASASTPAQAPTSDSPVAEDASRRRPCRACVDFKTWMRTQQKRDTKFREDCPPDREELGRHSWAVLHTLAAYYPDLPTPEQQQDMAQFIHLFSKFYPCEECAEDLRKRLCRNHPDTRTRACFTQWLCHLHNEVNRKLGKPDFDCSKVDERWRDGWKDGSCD
IDE cell inh = human IDE inhibitors in live cells, primary screen, fluorescence polarization, HEK cells, FAbetaB substrate; FAbetaB cleavage; inhibition, % at 5.59 µM; Insulin-degrading enzyme (Homo sapiens), P14735; 320,000 compounds, 0.41% hits;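 active = percent inhibition above the average of all tested compounds plus 3 SD, set per screening campaign, cut at about 16% in these data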;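 note: IDE supplied by intact live HEK cells; FP after avidin binding of uncleaved biotin substrate so inhibition keeps polarization high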
PolyA inhibitor = polyadenylation inhibitors in yeast reporter cells, primary screen, luminescence, S. cerevisiae; AID 1875, 2009; S. cerevisiae SKY197-pL101 polyadenylation reporter, beta-gal luminescence; efflux-impaired pdr1/pdr3 knockout yeast; score 100 = 6 SD above DMSO; activity score, % at 12 µM; 300,000 compounds, 0.02% hits;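 active = lowest replicate activity score at least 50, where 100 means six control SD above control mean; inconclusive = lowest score under 50 but half or more replicates reach 50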;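 note: yeast exposed to compound for 9 h at 30 °C; higher score means more reporter readthrough which indicates perturbed polyadenylation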
Hits are given with their value; - = inactive; ? = inconclusive; . = not tested or not shown.

SMILES	IDE act	CaV13 ICDI inh	PfM18AAP inh	ALR inh	IDE cell inh	PolyA inhibitor
S=c1[nH]nc(Cc2ccccc2)n1-c1ccc(Cl)cc1	-	-	-	-	-	-
Cc1ccc(Nc2cc(C)c3c(O)cccc3n2)cc1C	-	-	-	-	-	-
Nc1ccc(-c2nc3c(ccc4ccccc43)[nH]2)cc1	-	-	-	98.9	-	-
COc1ccc(-n2nnnc2SCc2nc3ccccc3s2)cc1	-	-	-	93	-	-
Oc1ccc(/C=N/N=C(c2ccccc2)c2ccccc2)c(O)c1O	-	-	-	98.5	-	.
CN(C)c1ccc(C(=S)N2CCOCC2)cc1	-	-	-	99	-	.
CCOC(=O)N1CCN(C(=O)c2ccc3c(SCC(=O)O)c4c(nc3c2)CCC4)CC1	-	-	-	79.8	-	-
CCCCOc1ccccc1C(=O)NNC(=S)NC(=O)c1ccccc1[N+](=O)[O-]	-	-	-	84	-	-
CN(C)c1ccc(NC(=S)NCC2CCCO2)cc1 (centres undefined)	-	-	-	99	-	-
COc1cc(NC(=O)CSCc2ccc(Cl)cc2)c(C(=O)O)cc1OC	-	-	-	.	-	-
CN(C)c1ccc(/C=N/NC(=O)c2ccco2)cc1	-	-	-	98.6	-	-
Cc1cc(Cl)ccc1C(O)c1ncc(-c2cccc3ccccc23)[nH]1 (centres undefined)	.	-	.	.	.	.
Cn1cccc1C(=O)OCC(=O)NCCc1ccc(S(N)(=O)=O)cc1	-	-	.	-	-	.
O=C(CSc1ncnc2ccccc12)Nc1cccc(S(=O)(=O)N2CCOCC2)c1	-	-	-	98	-	-
O=C1CN(C(=O)COC(=O)COc2ccccc2)c2ccccc2N1	-	-	.	-	-	.
CCOC(=O)Nc1cccc(Nc2ccccc2)c1	-	-	-	99	-	-
COC(=O)C[C@@H]1C[C@@H]2c3cc(NS(=O)(=O)c4ccc(F)cc4)ccc3O[C@@H]2[C@H](CO)O1	.	-	.	.	.	.
COc1ccccc1NC(=O)CCCCCN1C(=O)c2cccc([N+](=O)[O-])c2C1=O	-	-	-	-	-	-
O=C(CSc1nnc(-c2ccc(O)cc2)n1Cc1ccco1)c1cccs1	-	-	-	99	-	-
Cc1cc(C)nc(SCNC(=O)c2ccccc2)n1	-	-	45.0	-	-	-
CCCCc1c(O)nc(SCC(=O)c2ccccc2)n(-c2ccccc2)c1=O	-	-	-	-	-	-
COc1ccccc1C(=O)NNC(=S)NC(=O)c1cccs1	-	.	-	-	-	-
CCOC(=O)c1c(CN2CCN(C)CC2)n(-c2ccccc2)c2cc(Br)c(O)cc12	-	-	-	79	-	-
Clc1ccc(-c2nc3ccncc3[nH]2)cc1	-	-	29.1	98.7	-	-
COc1ccc(-c2nc(CS(=O)CC(=O)NC3CCC(C)CC3)c(C)o2)cc1OC (centres undefined)	-	-	-	99	-	-
SMILES	IDE act	CaV13 ICDI inh	PfM18AAP inh	ALR inh	IDE cell inh	PolyA inhibitor
CC1(C)CC(=O)C(C=Nc2ccc(O)cc2)=C(O)C1	-	-	-	99	-	-
O=C(CCNc1cccc(Cl)c1)c1ccco1	-	-	-	96.9	-	-
CCOc1cc2c(cc1O)C(=NO)CC1C2CCC2(C)C(O)CCC12 (centres undefined)	-	-	.	.	.	.
COc1c(Cl)cc(-c2noc(C)c2C(=O)NC(C)C)cc1Cl	-	-	-	93	-	-
Nc1cccc(C(=O)NCCNC(=O)c2cccc(N)c2)c1	-	-	-	-	-	-
O=C(NCc1cc(Cl)cc(Cl)c1)c1ccc2nc(COCCO)[nH]c2c1	.	-	.	.	.	.
Cc1cc(=O)oc2cc(NC(=O)c3ccccc3Cl)ccc12	-	-	-	-	-	-
CCOc1cc(/C=C/c2cc(C(F)(F)F)[nH]c(=O)n2)ccc1O	-	-	-	99	-	-
CC(C)(C)C(=O)c1sc(Nc2ccccc2)nc1N	-	-	-	97	-	-
COc1ccc(N2CCN(C(C)C(=O)N(C)Cc3ccccc3)CC2)cc1 (centres undefined)	-	-	-	95.7	-	-
O=C(OCC(=O)N1CCN(c2ccccc2)CC1)c1ccc(Cl)nc1	-	-	.	97	-	-
CCCc1nc(C)c2c(=O)[nH]c(-c3cc(S(=O)(=O)N4CCN(CC)CC4)ccc3OCC)nn12	-	-	.	-	-	-
CCOc1cc2[nH]c(=S)n(CCOC)c(=O)c2cc1OCC	-	-	-	-	-	-
Cc1c(O)ccc2c(CN3CCN(CCO)CC3)cc(=O)oc12	-	-	-	90.0	-	-
Cc1ccc(NC(=O)c2cc(N3C(=O)CCC3=O)ccc2N2CCCCC2)cc1	-	-	-	-	-	-
COc1ccc(OCC(=O)N/N=C2/C=C(C)CC2)cc1	-	-	-	-	-	-
O=[N+]([O-])c1cccnc1N1CCOCC1	-	-	-	-	-	-
Oc1cc(O)cc(C=Cc2ccc(O)c(O)c2)c1	.	-	.	.	.	.
COc1ccc(S(=O)(=O)N(C)C)cc1NCC(=O)Nc1cccc(C#N)c1	-	-	-	-	-	-
CC1(c2nnnn2-c2ccc3c(c2)OCCO3)CCC(=O)N1CCc1ccc(O)cc1 (centres undefined)	.	-	.	.	.	.
COc1ccc(OC)c(S(=O)(=O)N2CCCC(C(=O)NCc3cccnc3)C2)c1 (centres undefined)	-	-	-	-	-	-
CCOc1ccc(CSC(CC(=O)O)C(=O)O)cc1 (centres undefined)	-	.	-	98.1	-	-
Oc1cccc(O)c1O	.	.	.	83	-	.
CCOc1ccc(CNC(=O)C(=O)c2cn(CC(=O)N3CCOCC3)c3ccccc23)cc1OC	-	-	-	-	-	-
Cc1cc(C)cc(N(CC(=O)Nc2ccccc2)C2=NC3CS(=O)(=O)CC3S2)c1 (centres undefined)	-	-	-	98	-	-
SMILES	IDE act	CaV13 ICDI inh	PfM18AAP inh	ALR inh	IDE cell inh	PolyA inhibitor
CN(C)c1ccc(NC(=O)CN2CCN(c3ccc(F)cc3)CC2)cc1	-	-	-	-	-	-
Cn1c(=O)c2c(nc(NCC3CCCC(CN)C3)n2Cc2ccc(Cl)cc2Cl)n(C)c1=O (centres undefined)	-	-	-	-	-	-
CCCn1c(SCC(=O)Nc2cccc(S(=O)(=O)N(C)C)c2)nc2ccccc2c1=O	-	-	-	-	-	-
O=C(CCN1C(=O)c2ccccc2C1=O)Oc1ccc2ccccc2c1	-	-	-	-	-	-
c1ccc2c(c1)CCN(c1ncnc3nc[nH]c13)C2	-	-	-	-	-	-
O=C(Nc1ccccc1N1CCCC1)c1ccc(Cl)cc1Cl	-	-	-	-	-	-
O=C(Nc1scc(-c2ccc(F)cc2)c1C(=O)O)c1ccco1	-	-	-	87.7	-	-
